Several values for one entry are separate records, joined by “and”; a condition that tells them apart may be missing. Identical values can stand only once. Activity calls are given as the source filed them. The calls were made as follows: active = hit-call score of the fitted dose curve at least 0.9, where 1 is the maximum; inactive = score below 0.9.
Legend:
[1] = read-out: Matrix Metallopeptidase 1 (MMP1), MMP1 (gene 4312); experiment: BSK_BF4T_MMP1: BioMAP Diversity Plus: BF4T Assay for Matrix Metallopeptidase 1 (MMP1) Biomarker Activity (AID 2284270); settings: primary human bronchial epithelial cells with fibroblasts
Procedure, shortened: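 MMP-1 quantified by ELISA in primary human bronchial epithelial/dermal fibroblast co-cultures, 24 hours post-dosing, with DMSO as baseline; parallel sulforhodamine B staining (560 nm) tracks overt cytotoxicity.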

[2] = read-out: Matrix Metallopeptidase 3 (MMP3), MMP3 (gene 4314); experiment: BSK_BF4T_MMP3: BioMAP Diversity Plus: BF4T Assay for Matrix Metallopeptidase 3 (MMP3) Biomarker Activity (AID 2284271); settings: primary human bronchial epithelial cells with fibroblasts
Procedure, shortened: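 MMP-3 level read by ELISA after 24 h chemical exposure of bronchial epithelial cell/dermal fibroblast co-cultures, fitted upward relative to DMSO. Parallel cultures stained with 0.1% SRB after TCA fixation gauge overt cytotoxicity.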

[3] = read-out: Tissue plasminogen activator (tPA), PLAT (gene 5327); experiment: BSK_BF4T_tPA: BioMAP Diversity Plus: BF4T Assay for Tissue plasminogen activator (tPA) Biomarker Activity (AID 2284272); settings: primary human bronchial epithelial cells with fibroblasts
Procedure, shortened: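 tPA level quantified by ELISA at 24 h post-treatment in bronchial epithelial/dermal fibroblast co-cultures, gain of signal scored against DMSO baseline. Parallel cultures stained with 0.1% SRB (560 nm) to flag overt cytotoxicity.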

[4] = read-out: Plasminogen Activator Inhibitor-1 (PAI1), SERPINE1 (gene 5054); experiment: BSK_BF4T_PAI1: BioMAP Diversity Plus: BF4T Assay for Plasminogen Activator Inhibitor-1 (PAI1) Biomarker Activity (AID 2284273); settings: primary human bronchial epithelial cells with fibroblasts
Procedure, shortened: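 PAI-1 levels quantified by ELISA 24 h post-dosing in bronchial epithelial cell plus dermal fibroblast cultures. Signal gain referenced to DMSO baseline. Sulforhodamine B total-protein staining of parallel wells checked cytotoxicity.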

[5] = BSK_BF4T_SRB: Viability Assessment in the BioMAP Diversity Plus: BF4T Assay (AID 2284274); settings: primary human bronchial epithelial cells with fibroblasts
Procedure, shortened: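 Cytotoxicity measured as total protein: cells fixed with 10% TCA, stained with 0.1% SRB, read at 560 nm. Bronchial epithelial/dermal fibroblast co-culture, 24 h after dosing, with positive-direction fitting relative to DMSO.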

[6] = read-out: urokinase Plasminogen Activator (uPA), PLAU (gene 5328); experiment: BSK_BF4T_uPA: BioMAP Diversity Plus: BF4T Assay for urokinase Plasminogen Activator (uPA) Biomarker Activity (AID 2284275); settings: primary human bronchial epithelial cells with fibroblasts
Method: BSK_BF4T is a cell-based, multiplexed-readout assay that uses bronchial epithelial cells and dermal fibroblasts, a human vascular primary cell, with measurements taken at 24 hours after chemical dosing in a microplate: 96-well plate.BSK_BF4TA is an assay component measured in the BSK_BF4T assay. It measures uPA antibody related to regulation of gene expression using ELISA technology.Data from the assay component BSK_BF4TA was analyzed at the endpoint, BSK_BF4TA, in the positive analysis fitting direction relative to DMSO as the negative control and baseline of activity. Using a type of binding reporter, gain or loss-of-signal activity can be used to understand protein changes. […]
The levels of cell surface (or secreted, indicated by the prefix "s") biomarker endpoints were measured by ELISA. Overt cytotoxicity to cells in confluent adherent cultures (all systems other than the BT system) was assessed by measuring total protein levels using sulforhodamine B (SRB) staining in parallel cultures at the time of biomarker measurements, indicated as SRB endpoints. For proliferation assays for adherent cell types, individual cell types are cultured at sub-confluence and relative cell numbers quantified by SRB staining at time points optimized for each system (48 h: 3C and CASM3C systems; 72 h: BT and HDF3CGF systems; 96 h: SAg system). […] Plates were read after 6 h.

[7] = read-out: Matrix Metallopeptidase 9 (MMP9), MMP9 (gene 4318); experiment: BSK_BF4T_MMP9: BioMAP Diversity Plus: BF4T Assay for Matrix Metallopeptidase 9 (MMP9) Biomarker Activity (AID 2284276); settings: primary human bronchial epithelial cells with fibroblasts
Procedure, shortened: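 MMP-9 levels were measured by ELISA after 24 h exposure of bronchial epithelial cell/dermal fibroblast co-cultures, with DMSO as baseline. Parallel cultures were stained with 0.1% SRB after TCA fixation, read at 560 nm, to flag overt cytotoxicity.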

[8] = read-out: Interleukin-8 (IL8), CXCL8 (gene 3576); experiment: BSK_IMphg_IL8: BioMAP Diversity Plus: IMphg Assay for Interleukin-8 (IL8) Biomarker Activity (AID 2284277); settings: primary human endothelial cells with macrophages
Procedure, shortened: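 IL-8 levels were measured by ELISA 24 h after dosing in primary human venular endothelial cell–macrophage cultures, referenced to DMSO; parallel SRB staining monitored overt cytotoxicity.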

[9] = read-out: Vascular cell adhesion molecule 1 (VCAM1), VCAM1 (gene 7412); experiment: BSK_IMphg_VCAM1: BioMAP Diversity Plus: IMphg Assay for Vascular cell adhesion molecule 1 (VCAM1) Biomarker Activity (AID 2284286); settings: primary human endothelial cells with macrophages
Procedure, shortened: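 ELISA read-out of VCAM-1 on venular endothelial cell/macrophage co-cultures at 24 h post-treatment, with DMSO as baseline and positive-direction fitting. Parallel sulforhodamine B total-protein staining (560 nm) served as the overt cytotoxicity measure.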

CD40, CD40 (gene 958) = experiment: BSK_IMphg_CD40: BioMAP Diversity Plus: IMphg Assay for CD40 Biomarker Activity (AID 2284288); settings: primary human endothelial cells with macrophages
Procedure, shortened: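 ELISA read-out of cell-surface CD40 at 24 h in human venular endothelial cell/macrophage co-cultures. Activity fitted in the positive direction against DMSO; parallel SRB staining (560 nm) gauges overt cytotoxicity.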

| Compound | outcome [1] | AC50 [2] | AC50 [3] | outcome [4] | outcome [5] | outcome [6] | AC50 [7] | AC50 [8] | AC50 [9] | AC50 (CD40, CD40 (gene 958)) | outcome [2] | outcome [3] | outcome [7] | outcome [8] | outcome [9] | outcome (CD40, CD40 (gene 958)) |
| --- | --- | --- | --- | --- | --- | --- | --- | --- | --- | --- | --- | --- | --- | --- | --- | --- |
| C[N+](C)(C)CCCNS(=O)(=O)C(F)(F)C(F)(F)C(F)(F)C(F)(F)C(F)(F)C(F)(F)C(F)(F)C(F)(F)F | inactive | 52.2 µM (active) and 51.4 µM (active) | 8.18 µM (active) and 7.16 µM (active) | inactive | inactive | inactive | 9.46 µM (active) and 30 µM (active) | 43 µM (active) and 30 µM (active) | 13.9 µM (active) and 22.4 µM (active) | 21.8 µM (active) and 23.9 µM (active) |  |  |  |  |  |  |
| O=C(O)C(F)(F)C(F)(F)C(F)(F)C(F)(F)C(=O)O | inactive |  |  | inactive | inactive | inactive |  |  |  |  | inactive | inactive | inactive | inactive | inactive | inactive |
